Compounds with a hit are over-represented: about 4% of the library has one in this group of screens.
Rv3671c protease: inhibitors of M. tuberculosis serine protease Rv3671c | inhibition, % at 5.96 µM | 320,000 compounds, 0.048% hits | P9WHR9 | AID 2606; in the data active means inhibition above about 38%;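 further: extracellular domain of Rv3671c used as enzyme; 0% = enzyme with DMSO and 100% = no enzyme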
Target sequence (P9WHR9 whole entry, looked up, the tested form may be a part): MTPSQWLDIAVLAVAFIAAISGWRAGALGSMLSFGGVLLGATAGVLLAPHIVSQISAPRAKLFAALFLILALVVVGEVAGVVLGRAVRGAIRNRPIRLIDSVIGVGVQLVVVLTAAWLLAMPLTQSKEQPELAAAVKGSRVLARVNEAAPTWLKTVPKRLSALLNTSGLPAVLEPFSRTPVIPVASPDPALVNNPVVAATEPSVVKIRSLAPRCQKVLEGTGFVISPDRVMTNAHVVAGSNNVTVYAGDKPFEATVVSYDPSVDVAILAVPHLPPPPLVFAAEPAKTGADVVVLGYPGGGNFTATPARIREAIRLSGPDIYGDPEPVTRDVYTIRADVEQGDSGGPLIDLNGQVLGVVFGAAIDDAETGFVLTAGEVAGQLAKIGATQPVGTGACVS
UGM FP inh: blocks M. tuberculosis UGM enzyme; 320,000 compounds, 0.06% hits; AID 504406; inhibition, % at 10 µM; P9WIQ1; purified UGM, fluorescence polarization probe displacement; in the data active means inhibition above about 10%, passing the limit was not always enough
GDH-TPI counter-1: inhibits GDH-TPI coupling enzymes, artifact for Mtb FBA screen. inhibition, % at 4.8 µM. 360,000 compounds, 1.2% hits. GDH-TPI coupled enzyme counterscreen, NADH absorbance; in the data active means inhibition above about 30%;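 further: 0% = DMSO wells and 100% = wells lacking the enzyme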
Mtb bLac sens: beta-lactam sensitization of Mtb H37Rv | M. tuberculosis H37Rv growth with meropenem, percent inhibition | inhibition, % at 25 µM | 330,000 compounds, 0.27% hits | AID 434955;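 further: growth measured after seven days incubation then overnight dye step; 0% = bacteria only wells and 100% = bacteria with antibiotic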
Mtb FBA inh: inhibits M. tuberculosis FBA enzyme; purified M. tuberculosis FBA, fluorescence read-out; inhibition, % at 1 µM; AID 588726; P9WQA3; 360,000 compounds, 2.3% hits; in the data active means inhibition above about 27%;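 further: 0% = vehicle and 100% = reference inhibitor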
RecA intein inh: inhibitors of M. tuberculosis RecA intein splicing; 290,000 compounds, 0.75% hits; P9WHJ3; cell-free RecA intein splicing, fluorescence; inhibition, % (concentration not given with the values); in the data active means inhibition above about 30%;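 further: 0% = vehicle wells and 100% = reference inhibitor control wells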
Mtb FBA confirm: Mtb FBA inhibition, confirmed; 5,600 compounds, 78% hits; AID 651616; inhibition, % at 1 µM; shares compounds with Mtb FBA inh; purified M. tuberculosis FBA, fluorescence read-out; in the data active means inhibition above about 27%;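 further: 0% = vehicle wells and 100% = reference inhibitor wells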
GDH-TPI counter-2: GDH-TPI inhibition counter-screen for FBA inhibitors | 5,600 compounds, 81% hits | GDH-TPI coupled enzyme counterscreen, fluorescence | shares compounds with Mtb FBA inh | inhibition, % at 1 µM; in the data active means inhibition above about 10%
GDH-TPI DR: counter-screen for M. tuberculosis FBA inhibitors: GDH-TPI dose response; IC50, µM; AID 652145; 170 compounds, 79% hits; shares compounds with Mtb FBA inh; GDH-TPI coupled enzyme assay, fluorescence, artifact counterscreen
* = called active by the depositor; / = no result given; + = active, no number. Unless noted, how the calls were made is not given here.

SMILES	Rv3671c protease	UGM FP inh	GDH-TPI counter-1	Mtb bLac sens	Mtb FBA inh	RecA intein inh	Mtb FBA confirm	GDH-TPI counter-2	others
N#Cc1c(NCCN)nc(NCc2ccccc2)c2c1CCN(Cc1ccccc1)C2	/	/	7	/	5	/	/	/
CCN1C[C@@H]2[C@@H]3C(=O)N(C)C(=O)[C@@H]3[C@](Cc3ccccc3)(C1=O)N2C(=O)c1ccc(Br)cc1	/	/	-3	/	1	/	/	/
COc1ccc(NC(=O)CN(C)C(=O)c2cc(-c3ccc(Cl)cc3)nc3ccccc23)cc1	-11	4	7	3	-2	1	/	/
NC(=O)c1ccccc1NC(=O)C(c1ccccc1)c1ccccc1	6	-1	2	-1	6	7	/	/
Cc1noc(C)c1CSCC(=O)N(CC(C)C)c1c(N)n(Cc2ccccc2)c(=O)[nH]c1=O	7	5	-1	-1	-3	-2	/	/
CCOC(CCNC(=O)c1cc(-c2cccs2)nc2ccccc12)OCC	3	-2	20	2	95*	0	+	+
CCN(CC)c1ccc(C=Nc2cc(C)cc(C)c2)c(O)c1	-4	3	30	-1	0	-3	/	/
Cc1ccc(CNS(=O)(=O)c2cc3c4c(c2)C(C)C(=O)N4CCC3)cc1 (configuration not stated)	-13	1	0	0	1	0	/	/
COc1ccc(C(=O)Nc2ccc(-c3n[nH]c(=S)o3)cc2)cc1	/	0	15	85	1	11	/	/
Cc1nc2nc(Cc3ccccc3)[nH]n2c(=O)c1Cc1ccccc1	4	3	0	32	-2	/	/	/
O=C(COC(=O)C1CC(=O)N(Cc2ccccc2)C1)Nc1ccc(Cl)cc1F (configuration not stated)	-2	2	0	7	-1	-8	/	/
CN(C)c1ccc(CC(=O)N2CCCCC2c2cc(C(=O)Nc3cccc(C#N)c3)no2)cc1 (configuration not stated)	/	/	12	/	1	/	/	/
CCOc1ccc(NC(=O)CN(C)C(=O)c2cc(-c3ccc(OC)cc3)nc3ccccc23)cc1OCC	8	/	9	-7	28*	2	51*	39*
CC1CCCC(C)N1CC(O)COC1CCC(C(C)(C)C)CC1 (configuration not stated)	3	-1	-6	0	29*	-1	112*	98*
COc1cc(/C=N/Nc2nc3ccccc3[nH]2)cc(OC)c1O	21	-2	23	3	-5	9	/	/
CCNC(=O)Nc1cc(OC)c(OC)cc1C(=O)O	-8	-1	20	2	45*	-1	89*	78*
Cc1cccc(NC(=O)CNC(=O)COc2ccc(-c3ccc(C#N)cc3)cc2)c1C	-57	-1	10	-5	29*	-3	101*	80*
CCN(CC)CCN(Cc1cc2cc3c(cc2[nH]c1=O)OCO3)C(=S)NCCCOC	-5	-2	27	-6	39*	-3	97*	81*
C=CCOc1ccc(C2C3=C(CCCC3=O)N(CC(=O)O)C3=C2C(=O)CCC3)cc1OCC	6	-1	4	0	2	-3	/	/
CCN1CCSc2ccc(C(=O)NCc3cc(Br)ccc3OC)cc21	3	-1	-7	-8	37*	-8	102*	76*
CCC(C)(C)n1nnnc1C(c1cc2cc3c(cc2[nH]c1=O)OCO3)N1CCN(C)CC1 (configuration not stated)	-8	1	25	-2	59*	-7	32*	28*
Cc1ccc(-c2csc(C(O)c3ccc(F)c(F)c3)n2)cc1C (configuration not stated)	/	/	10	/	1	/	/	/
O=C1N=C(c2ccccc2)C(c2ccccc2)N1 (configuration not stated)	4	0	0	5	91*	0	1	4
COc1cc(C2C(C#N)=C(N)Oc3cc(C)oc(=O)c32)ccc1OC(=O)N1CCOCC1 (configuration not stated)	-6	-3	-10	1	3	-1	/	/
Cc1ccc(N(CC(=O)NCc2ccccc2)C(=O)c2csnn2)c(C)c1	3	1	2	11	0	1	/	/
SMILES	Rv3671c protease	UGM FP inh	GDH-TPI counter-1	Mtb bLac sens	Mtb FBA inh	RecA intein inh	Mtb FBA confirm	GDH-TPI counter-2	others
C=CCOc1ccc(-c2n[nH]c(=S)o2)cc1	3	4	4	13	35*	-4	87*	76*
O=C(NC1CC(=O)N(c2ccc(Cl)cc2)C1)C1CC1 (configuration not stated)	-3	0	-12	-8	2	-1	/	/
CCCNC(=O)COC(=O)c1cc2c(=O)n3ccccc3nc2s1	7	1	5	-2	76*	-208	10	3
COc1cc(/C=N/NC(=O)C(N)=O)cc(OC)c1O	3	3	14	4	51*	-10	+	+
Cc1ccc(S(=O)(=O)CCC(=O)N(Cc2nnc(-c3ccc(Cl)cc3)o2)C2CC2)cc1	-2	-2	0	-5	0	/	/	/
Cc1ccccc1NC(=O)CN1C(=O)NC2(CCCCCCC2)C1=O	/	/	3	/	2	/	/	/
CC(C)NC(=O)C1Cc2c(-c3ccc4c(c3)OCO4)ccnc2O1 (configuration not stated)	/	/	4	/	52*	/	111*	91*
CN(CC(=O)Nc1ccc(Cl)c(S(=O)(=O)N(C)C)c1)Cc1ccccc1	4	0	2	-3	53*	-1	+	+
COc1cccc2oc3ccc(C#Cc4ccccn4)cc3c(=O)c12	-16	-2	11	72	86*	-7	99*	83*
Nc1ccc2c(c1)[nH]c(=O)c1ccccc12	/	/	5	/	69*	/	3	3
O=C1NC(=O)C(=Cc2ccccc2[N+](=O)[O-])S1	/	/	9	/	-1	/	/	/
Cc1nc(NC(=O)c2ccco2)sc1C(=O)O	3	-1	12	0	2	0	/	/
COC(=O)c1ccc(C2C(C#N)=C(C)NC3=C2C(=O)CC(C)(C)C3)cc1 (configuration not stated)	6	1	13	-5	75*	-12	82*	52*
CN(C)c1oc(-c2ccc(OCc3ccccc3)cc2)nc1C#N	-2	2	26	99	109*	-1	-6	-5
COc1ccc2oc(C(=O)Nc3nnc(C)s3)c(C)c2c1	-3	2	23	-4	29*	/	81*	63*
COc1cccc(/C=N/NC(=O)c2[nH]nc3c2CCc2ccccc2-3)c1	-31	-4	-1	72	0	4	/	/
Cc1ccc(S(=O)(=O)c2cc3c(=O)n4cccc(C)c4nc3n(Cc3ccncc3)c2=N)cc1	-9	2	-1	-4	5	-7	/	/

Screens: PubChem BioAssay, several laboratories
